PubChem BioAssay (EPA / NIEHS)
Several values for one entry are separate records, joined by “and”; a condition that tells them apart may be missing. Equal entries are not always repeated. Some compounds were tested as several samples or in several runs, with calls that do not always agree. Activity calls are given as the source filed them. How the source made its calls: active means hit-call score of the fitted dose curve at least 0.9, where 1 is the maximum; inactive means score below 0.9.

Key:
[1] = molecular target: Bile acid receptor (Homo sapiens) (UniProt Q96RI1); assay: ATG_IR1_CIS: Attagene CIS-FACTORIAL HepG2 Assay for human Nuclear Receptor Subfamily 1 Group H Member 4 (NR1H4), IR1 submotif (AID 2282946); details: IR1 reporter transcription, actives raise or lower the signal
Sequence of Bile acid receptor (Homo sapiens) (Q96RI1 whole entry, looked up): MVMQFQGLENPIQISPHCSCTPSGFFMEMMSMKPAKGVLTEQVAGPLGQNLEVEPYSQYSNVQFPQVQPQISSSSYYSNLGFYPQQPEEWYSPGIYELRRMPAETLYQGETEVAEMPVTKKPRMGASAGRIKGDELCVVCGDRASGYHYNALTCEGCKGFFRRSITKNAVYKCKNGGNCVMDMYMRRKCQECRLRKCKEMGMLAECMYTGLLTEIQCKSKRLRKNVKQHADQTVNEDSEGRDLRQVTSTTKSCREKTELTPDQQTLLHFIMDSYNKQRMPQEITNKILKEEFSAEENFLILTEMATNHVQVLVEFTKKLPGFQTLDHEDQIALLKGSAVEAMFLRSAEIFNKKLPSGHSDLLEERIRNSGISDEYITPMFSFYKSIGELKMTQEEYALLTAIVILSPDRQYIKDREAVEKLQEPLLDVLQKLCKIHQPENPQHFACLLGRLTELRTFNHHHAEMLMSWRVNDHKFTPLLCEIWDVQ
In short: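 Fluorescence of capillary-separated, HpaI-digested RT-PCR reporter products gave IR1-element mRNA induction in HepG2 cells 24 h after dosing. Endogenous transcription factors drove the cis-regulated reporters; activity was fitted bidirectionally against DMSO.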

[2] = ATG_GRE_CIS: Attagene CIS-FACTORIAL HepG2 Assay for human Glucocorticoid Response Elements (GRE) (AID 2282947); details: HepG2 GRE cis-reporter, Attagene multiplex mRNA; actives raise or lower the signal
In short: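 Fluorescence intensity of reporter-specific cDNA fragments, separated by capillary electrophoresis, provides the signal. Constructs carry cis-regulating promoters in transiently transfected HepG2 liver cells; 24 h incubation; fitting is bidirectional against DMSO.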

[3] = ATG_ISRE_CIS: Attagene CIS-FACTORIAL HepG2 Assay for human Interferon Regulatory Factor 1 (IRF1) binding to an Interferon-Stimulated Response Element (ISRE) (AID 2282948); details: HepG2 ISRE cis-reporter (Attagene), mRNA transcription readout; actives raise or lower the signal
In short: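 Uses HepG2 liver cells transfected with cis-regulated reporters and measures mRNA 24 h post-dosing through RT-PCR, primer-extension labelling and capillary electrophoresis, with DMSO as negative control.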

[4] = ATG_M_32_CIS: Attagene CIS-FACTORIAL HepG2 Assay for M32 Transcription Factor (Internal Marker) (AID 2282949); details: HepG2 Attagene cis-factorial M32 reporter, mRNA; actives raise or lower the signal;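 further: background control marker of the multiplexed CIS panel rather than a real target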
In short: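 HepG2 human liver cells transiently transfected with cis-promoter-driven multiple reporter transcription units, dosed 24 h. Reporter mRNA quantified by RT-PCR, FAM-labelled primer extension, HpaI digest and capillary electrophoresis; bidirectional fit versus DMSO baseline.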

[5] = ATG_M_06_CIS: Attagene CIS-FACTORIAL HepG2 Assay for M06 Transcription Factor (Internal Marker) (AID 2282950); details: HepG2 Attagene CIS-FACTORIAL M06 internal marker reporter; actives raise or lower the signal
In short: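 One of many multiplexed endpoints: HepG2 reporter mRNA after 24 h dosing, detected by RT-PCR and capillary electrophoresis fluorescence; gain or loss of signal analysed against DMSO.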

[6] = molecular target: Hypoxia-inducible factor 1-alpha (Homo sapiens) (UniProt Q16665); assay: ATG_HIF1a_CIS: Attagene CIS-FACTORIAL HepG2 Assay for human Hypoxia Inducible Factor 1 (HIF1A) (AID 2282951); details: HepG2 Attagene cis-factorial HIF1a reporter transcription; actives raise or lower the signal
Sequence of Hypoxia-inducible factor 1-alpha (Homo sapiens) (Q16665 whole entry, looked up): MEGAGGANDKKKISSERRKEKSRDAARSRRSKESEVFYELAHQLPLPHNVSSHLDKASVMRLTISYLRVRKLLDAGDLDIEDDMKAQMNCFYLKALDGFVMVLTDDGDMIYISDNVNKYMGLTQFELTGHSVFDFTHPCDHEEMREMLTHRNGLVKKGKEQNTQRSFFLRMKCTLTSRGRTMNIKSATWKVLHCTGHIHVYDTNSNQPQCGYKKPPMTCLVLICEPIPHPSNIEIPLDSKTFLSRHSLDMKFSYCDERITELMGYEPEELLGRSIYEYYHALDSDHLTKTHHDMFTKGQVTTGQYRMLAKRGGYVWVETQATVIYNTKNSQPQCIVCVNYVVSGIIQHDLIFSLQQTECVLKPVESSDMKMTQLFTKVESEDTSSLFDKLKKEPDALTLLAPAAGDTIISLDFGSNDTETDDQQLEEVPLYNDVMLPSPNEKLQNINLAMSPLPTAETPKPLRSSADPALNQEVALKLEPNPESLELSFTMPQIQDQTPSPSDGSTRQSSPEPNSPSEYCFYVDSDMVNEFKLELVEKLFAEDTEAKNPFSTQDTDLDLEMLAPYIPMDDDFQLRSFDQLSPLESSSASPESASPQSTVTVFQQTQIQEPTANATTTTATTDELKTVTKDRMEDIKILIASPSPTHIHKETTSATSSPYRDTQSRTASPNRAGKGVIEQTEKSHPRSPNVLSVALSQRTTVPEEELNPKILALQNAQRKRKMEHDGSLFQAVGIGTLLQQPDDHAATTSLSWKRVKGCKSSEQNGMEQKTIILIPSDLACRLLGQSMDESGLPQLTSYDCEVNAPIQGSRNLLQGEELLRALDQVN
In short: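 HepG2 cells transiently transfected with multiple cis-regulated reporter transcription units measure endogenous transcription factor activity. After 24 h exposure, reporter mRNA is quantified by RT-PCR with 6-FAM labelling, HpaI digestion and capillary electrophoresis. Bidirectional fitting against DMSO.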

[7] = molecular target: Hepatocyte nuclear factor 6 (Homo sapiens) (UniProt Q9UBC0); assay: ATG_HNF6_CIS: Attagene CIS-FACTORIAL HepG2 Assay for human Hepatocyte Nuclear Factor 6 (HNF6) (AID 2282952); details: HepG2 Attagene cis-factorial HNF6 reporter transcription; actives raise or lower the signal
Sequence of Hepatocyte nuclear factor 6 (Homo sapiens) (Q9UBC0 whole entry, looked up): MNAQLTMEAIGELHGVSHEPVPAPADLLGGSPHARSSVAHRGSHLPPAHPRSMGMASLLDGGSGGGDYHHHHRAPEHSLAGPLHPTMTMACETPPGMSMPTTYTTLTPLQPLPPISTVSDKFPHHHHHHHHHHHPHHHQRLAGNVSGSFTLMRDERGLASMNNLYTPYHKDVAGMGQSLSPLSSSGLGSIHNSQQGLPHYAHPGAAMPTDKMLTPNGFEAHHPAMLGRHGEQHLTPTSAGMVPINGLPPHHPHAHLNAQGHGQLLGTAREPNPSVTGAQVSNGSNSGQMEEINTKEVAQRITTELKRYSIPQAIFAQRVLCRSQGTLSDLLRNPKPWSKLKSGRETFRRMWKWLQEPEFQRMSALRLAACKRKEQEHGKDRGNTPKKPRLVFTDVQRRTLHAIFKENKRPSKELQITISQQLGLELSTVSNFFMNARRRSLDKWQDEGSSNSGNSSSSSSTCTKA
In short: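 Endogenous transcription factor activity in human HepG2 liver cells was captured through cis-regulated reporter constructs. After 24 h treatment, reporter mRNA was measured by RT-PCR with capillary electrophoresis, and activity was fitted in both directions relative to DMSO.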

[8] = molecular target: Heat shock factor protein 1 (Homo sapiens) (UniProt Q00613); assay: ATG_HSE_CIS: Attagene CIS-FACTORIAL HepG2 Assay for human Heat Shock Transcription Factor 1 (HSE) (AID 2282953); details: HepG2 HSE cis-reporter, Attagene RNA transcription; actives raise or lower the signal
Sequence of Heat shock factor protein 1 (Homo sapiens) (Q00613 whole entry, looked up): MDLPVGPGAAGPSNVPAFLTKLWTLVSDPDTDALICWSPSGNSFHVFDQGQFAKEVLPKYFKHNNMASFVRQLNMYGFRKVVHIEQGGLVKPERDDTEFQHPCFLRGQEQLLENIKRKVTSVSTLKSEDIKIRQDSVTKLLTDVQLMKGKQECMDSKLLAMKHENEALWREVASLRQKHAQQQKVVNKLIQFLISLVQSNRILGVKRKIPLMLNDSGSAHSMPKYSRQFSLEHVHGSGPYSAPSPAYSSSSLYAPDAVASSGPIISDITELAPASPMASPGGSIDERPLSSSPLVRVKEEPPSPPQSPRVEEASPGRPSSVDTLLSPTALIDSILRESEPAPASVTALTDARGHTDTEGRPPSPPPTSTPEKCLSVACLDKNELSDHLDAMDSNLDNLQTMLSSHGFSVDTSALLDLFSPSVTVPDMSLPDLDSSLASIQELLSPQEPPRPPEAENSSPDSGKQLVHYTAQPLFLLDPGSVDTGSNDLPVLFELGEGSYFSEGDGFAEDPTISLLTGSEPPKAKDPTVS
In short: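 Using HepG2 with transfected cis-driven reporter constructs, compound effects on endogenous factor activity are scored as reporter mRNA change at 24 h. Detection: RT-PCR, HpaI digestion, capillary electrophoresis; bidirectional fitting to DMSO.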

[9] = ATG_MRE_CIS: Attagene CIS-FACTORIAL HepG2 Assay for human Metal Responsive Element (MRE) (AID 2282954); details: HepG2 MRE cis-reporter transcription, Attagene multiplex; actives raise or lower the signal
In short: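 Measured here is mRNA induction from an MRE cis-element reporter in HepG2 after 24 h, quantified by fluorescence of labelled RT-PCR products on capillary electrophoresis; gain- and loss-of-signal fits use DMSO as baseline.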

[10] = ATG_PBREM_CIS: Attagene CIS-FACTORIAL HepG2 Assay for human Phenobarbital-responsive Enhancer Module (PBREM) (AID 2282955); details: HepG2 PBREM cis-reporter, Attagene multiplexed transcription; actives raise or lower the signal
In short: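 HepG2 cells transiently transfected with multiple cis-regulated reporter units measure endogenous transcription factor activity; 24 h compound exposure. Reporter mRNA quantified by RT-PCR, fluorescent labelling, HpaI digestion and capillary electrophoresis; bidirectional fit versus DMSO.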

[11] = molecular target: Paired box protein Pax-6 (Homo sapiens) (UniProt P26367); assay: ATG_Pax6_CIS: Attagene CIS-FACTORIAL HepG2 Assay for human Paired Box 6 (PAX6) (AID 2282956); details: HepG2 CIS-FACTORIAL PAX6 reporter transcription, RNA readout; actives raise or lower the signal
Sequence of Paired box protein Pax-6 (Homo sapiens) (P26367 whole entry, looked up): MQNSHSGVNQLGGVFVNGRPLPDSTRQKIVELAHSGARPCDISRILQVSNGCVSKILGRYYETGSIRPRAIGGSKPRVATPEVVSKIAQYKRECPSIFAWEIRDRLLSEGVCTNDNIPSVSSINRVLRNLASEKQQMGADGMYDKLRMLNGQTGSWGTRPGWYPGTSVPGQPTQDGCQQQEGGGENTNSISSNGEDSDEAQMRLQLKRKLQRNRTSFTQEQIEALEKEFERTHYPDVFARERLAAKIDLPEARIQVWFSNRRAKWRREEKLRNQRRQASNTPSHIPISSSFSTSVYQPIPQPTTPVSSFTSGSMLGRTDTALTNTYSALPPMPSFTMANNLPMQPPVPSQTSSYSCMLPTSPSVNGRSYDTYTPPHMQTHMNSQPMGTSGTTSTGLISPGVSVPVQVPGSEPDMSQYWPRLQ
In short: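 DMSO-referenced bidirectional fits of reporter mRNA fluorescence; HepG2 with transient cis-promoter MRTUs, 24 h post-dose, RT-PCR plus capillary electrophoresis detection.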

[12] = ATG_PPRE_CIS: Attagene CIS-FACTORIAL HepG2 Assay for human Peroxisome Proliferator-activated Response Element (PPRE) (AID 2282958); details: HepG2 PPRE cis-element reporter, Attagene transcription factor profiling; actives raise or lower the signal
In short: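 HepG2 cells are transiently transfected with multiplexed cis-promoter reporter units to report endogenous PPAR activity. After 24 h dosing, reporter mRNA is read by RT-PCR and capillary electrophoresis. Fitting is bidirectional against DMSO.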

[13] = ATG_RORE_CIS: Attagene CIS-FACTORIAL HepG2 Assay for human RAR-related Orphan Receptor Element (RORE) (AID 2282959); details: HepG2 Attagene cis-factorial RORE reporter, mRNA; actives raise or lower the signal
In short: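 HepG2 cells carrying transiently transfected cis-regulated reporter units; RORE-driven reporter mRNA quantified 24 h post-dosing by RT-PCR, 6-FAM primer extension, HpaI digestion and capillary electrophoresis. Bidirectional fit versus DMSO.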

[14] = ATG_Sox_CIS: Attagene CIS-FACTORIAL HepG2 Assay for human SRY-box transcription factor (SOX) (AID 2282960); details: HepG2 Attagene cis-factorial SOX reporter, mRNA; actives raise or lower the signal
In short: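 HepG2 cells transiently transfected with multiple cis-regulated reporter units, then dosed for 24 h. Reporter mRNA quantified by RT-PCR, fluorescent labelling, HpaI digestion and capillary electrophoresis; bidirectional fit versus DMSO.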

[15] = molecular target: Transcription factor Sp1 (Homo sapiens) (UniProt P08047); assay: ATG_Sp1_CIS: Attagene CIS-FACTORIAL HepG2 Assay for human Specificity Protein 1 (Sp1) (AID 2282961); details: HepG2 Sp1 cis-reporter transcription, actives raise or lower the signal
Sequence of Transcription factor Sp1 (Homo sapiens) (P08047 whole entry, looked up): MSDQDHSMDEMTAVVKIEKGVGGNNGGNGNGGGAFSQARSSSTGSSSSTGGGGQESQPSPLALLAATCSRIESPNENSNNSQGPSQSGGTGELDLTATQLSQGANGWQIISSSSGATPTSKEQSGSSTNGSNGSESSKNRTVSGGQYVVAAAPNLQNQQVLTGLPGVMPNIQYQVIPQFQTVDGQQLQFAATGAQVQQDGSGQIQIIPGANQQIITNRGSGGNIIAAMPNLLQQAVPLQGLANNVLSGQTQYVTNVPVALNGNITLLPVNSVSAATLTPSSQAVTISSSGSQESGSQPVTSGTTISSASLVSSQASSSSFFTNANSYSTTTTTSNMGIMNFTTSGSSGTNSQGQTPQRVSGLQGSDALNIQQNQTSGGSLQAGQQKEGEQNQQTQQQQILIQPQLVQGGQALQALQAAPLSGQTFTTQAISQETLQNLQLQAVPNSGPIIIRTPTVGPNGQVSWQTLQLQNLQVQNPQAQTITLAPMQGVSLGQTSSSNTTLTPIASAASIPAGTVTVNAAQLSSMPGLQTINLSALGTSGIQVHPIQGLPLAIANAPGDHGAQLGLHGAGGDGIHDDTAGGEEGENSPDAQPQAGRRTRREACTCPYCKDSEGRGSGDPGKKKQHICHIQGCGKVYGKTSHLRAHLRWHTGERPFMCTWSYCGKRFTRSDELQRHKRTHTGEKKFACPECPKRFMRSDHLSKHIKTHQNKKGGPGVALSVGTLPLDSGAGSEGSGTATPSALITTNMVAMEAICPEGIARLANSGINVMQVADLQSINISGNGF
In short: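 HepG2 cells transiently transfected with multiplexed cis-regulated reporter constructs, chemical exposure 24 h. Reporter mRNA quantified by RT-PCR with capillary electrophoresis; bidirectional fit relative to DMSO.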

[16] = ATG_SREBP_CIS: Attagene CIS-FACTORIAL HepG2 Assay for human Sterol Regulatory Element Binding (SREBP) (AID 2282962); details: HepG2 Attagene cis-factorial SREBP reporter, mRNA; actives raise or lower the signal
In short: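 In this cis-format assay, HepG2 liver cells express reporters controlled by promoter elements responsive to native transcription factors. Exposure lasts 24 h; reporter mRNA fluorescence from capillary electrophoresis gives the signal, fitted bidirectionally against DMSO.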

[17] = molecular target: Signal transducer and activator of transcription 3 (Homo sapiens) (UniProt P40763); assay: ATG_STAT3_CIS: Attagene CIS-FACTORIAL HepG2 Assay for human Signal Transducer and Activator of Transcription 3 (STAT3) (AID 2282963); details: HepG2, Attagene cis-factorial STAT3 reporter transcription; actives raise or lower the signal
Sequence of Signal transducer and activator of transcription 3 (Homo sapiens) (P40763 whole entry, looked up, the tested form may be a part): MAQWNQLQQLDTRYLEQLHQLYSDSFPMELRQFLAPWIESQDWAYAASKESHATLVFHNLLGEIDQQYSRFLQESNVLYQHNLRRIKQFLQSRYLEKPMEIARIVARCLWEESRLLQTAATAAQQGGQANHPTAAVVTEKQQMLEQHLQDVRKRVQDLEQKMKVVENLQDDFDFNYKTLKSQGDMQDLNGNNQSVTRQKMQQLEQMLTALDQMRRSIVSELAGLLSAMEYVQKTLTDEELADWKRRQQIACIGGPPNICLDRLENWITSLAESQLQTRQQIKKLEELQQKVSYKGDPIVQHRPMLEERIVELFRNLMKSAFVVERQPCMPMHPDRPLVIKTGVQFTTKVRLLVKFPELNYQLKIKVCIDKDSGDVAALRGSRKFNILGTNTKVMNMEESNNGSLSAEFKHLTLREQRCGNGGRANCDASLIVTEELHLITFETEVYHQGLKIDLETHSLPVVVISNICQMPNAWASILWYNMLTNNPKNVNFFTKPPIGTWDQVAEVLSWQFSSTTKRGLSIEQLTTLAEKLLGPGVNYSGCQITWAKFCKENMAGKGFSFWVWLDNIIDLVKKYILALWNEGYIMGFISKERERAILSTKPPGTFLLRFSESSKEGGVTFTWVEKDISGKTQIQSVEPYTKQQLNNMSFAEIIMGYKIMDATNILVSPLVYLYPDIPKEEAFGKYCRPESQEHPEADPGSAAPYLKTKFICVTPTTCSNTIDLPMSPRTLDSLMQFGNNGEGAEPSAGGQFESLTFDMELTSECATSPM
In short: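 Fluorescence intensity of 6-FAM-labelled reporter fragments, separated by capillary electrophoresis after RT-PCR, gave the signal. Cells were HepG2 transfected with cis-element reporter units and treated 24 h; fitting was bidirectional relative to DMSO.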

[18] = ATG_TA_CIS: Attagene CIS-FACTORIAL HepG2 Assay for human TA Basal Promoter (AID 2282964); details: HepG2 Attagene CIS-factorial TA basal promoter reporter; actives raise or lower the signal
In short: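 Transient MRTU transfection of HepG2 preceded 24 h compound exposure. Reporter mRNA levels were then read by RT-PCR with capillary electrophoresis, and this background-control endpoint was fitted bidirectionally to DMSO.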

[19] = ATG_TCF_b_cat_CIS: Attagene CIS-FACTORIAL HepG2 Assay for human T-Cell-Factor with beta-catenin (TCF/b-cat) (AID 2282965); details: HepG2 TCF/beta-catenin cis-reporter transcription, actives raise or lower the signal
In short: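 HepG2, transient MRTU transfection, cis-element-driven reporters (endogenous TFs). 24 h compound exposure. Readout: reporter mRNA by RT-PCR + 6-FAM primer extension, HpaI digest, capillary electrophoresis. Gain/loss fit vs DMSO baseline.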

[20] = ATG_PXRE_CIS: Attagene CIS-FACTORIAL HepG2 Assay for human Pregnane X Receptor Element (PXRE) (AID 2282957); details: HepG2 Attagene CIS-FACTORIAL PXRE reporter, mRNA; actives raise or lower the signal
In short: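 Endogenous transcription factor activity in HepG2 was gauged through induction of reporter mRNA driven by a cis-regulating promoter element, sampled 24 h post-treatment. Activity was fitted in both directions against DMSO negative control.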

Measured: AC50

CCCCOC(=O)CC(CC(=O)OCCCC)(OC(C)=O)C(=O)OCCCC
active: [3] 26.7 µM | [9] 27.2 µM and 20.7 µM | [10] 26.6 µM | [13] 27.5 µM
inactive: [1] | [2] | [3] | [4] | [5] | [6] | [7] | [8] | [10] | [11] | [12] | [13] | [14] | [15] | [16] | [17] | [18] | [19]

CCCCOC(=O)c1ccc(O)cc1
active: [3] 148 µM and 151 µM | [8] 148 µM | [9] 143 µM and 129 µM | [10] 58.9 µM | [11] 81.5 µM | [12] 63.3 µM and 65.9 µM and 24.9 µM | [13] 65 µM | [14] 100 µM | [16] 19.8 µM | [18] 79 µM | [19] 100 µM
inactive: [2] | [3] | [4] | [5] | [7] | [8] | [9] | [10] | [11] | [12] | [13] | [14] | [15] | [16] | [17] | [18] | [19]

O=CCCCC=O
active: [3] 125 µM | [19] 71.9 µM and 100 µM
inactive: [2] | [3] | [4] | [5] | [6] | [7] | [8] | [9] | [10] | [11] | [20] | [12] | [13] | [14] | [15] | [16] | [17] | [18]

CN(C[C@@H](CC[N+]12CCC(C3CCCCC3)(CC1)CC2)c1ccc(Cl)c(Cl)c1)C(=O)c1cc(C(F)(F)F)cc(C(F)(F)F)c1
not listed: [1] | [12] | [20]
inactive: all other assays above

CCOC(=O)O[C@H](C)OC(=O)c1ccc2c(c1)cc(C(=O)NC1CCN(C(C)C)CC1)n2Cc1cc(-c2ccc(Cl)s2)on1
active: [6] 20.9 µM | [9] 51.1 µM | [15] 60 µM | [16] 33 µM
not listed: [1] | [20]
inactive: all other assays above
